This passage reports composite z-score and z-score results from PubChem BioAssay.

In assay [1] the test system is Plasmodium falciparum Sir2 (PF13_0152, Sir2A). The assay is described as follows: Plasmodium falciparum Sir2A binding compounds – biochemical, small-molecule microarray, 635 nm fluorescence, primary screen (AID 1098).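 Note: score merges spot fluorescence intensity with its signal-to-noise ratio.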 Conditions: fluorescence 635 nm, higher = more signal.
The nature of assay [2]: probe aDKK1 binding to arrayed compounds – biochemical, biotinylated probe, 635/667 nm fluorescence, primary screen (AID 1099).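 Note: score merges 667nm spot fluorescence with signal to noise across triplicate slides; reference of the scale not given here.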 As to conditions: small-molecule microarray, higher = more signal.
The nature of assay [3]: probe aCHRDL2 binding to arrayed compounds – biochemical, biotinylated probe, 635/667 nm fluorescence, primary screen (AID 1100). As to conditions: small-molecule microarray, higher = more signal.
Assay [4] is described as follows: change in splice reporter luminescence, either direction, cell-based, HEK293, spliceosome inhibition project, primary screen (AID 1101).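 Note: HEK293 cells carrying a splicing-competent luciferase reporter gene; test concentration not given here.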 As to conditions: HEK293 splicing luciferase reporter, 24 h, higher = more signal, called active from +8 up or from −8 down. (In general: Reporter assays use an easily measured gene product as a stand-in for the process of interest.)

In assay [5] the target is Fibroblast growth factor 10 (Homo sapiens) (UniProt O15520). The assay is described as follows: compounds binding fibroblast growth factor 10 – biochemical, small-molecule microarray, 635 nm fluorescence, primary screen (AID 1102). Conditions: FGF10 binding, fluorescence 635 nm, higher = more signal.
The test system of assay [6] is glycogen synthase kinase-3 (GSK3A per assay name; protocol says GSK3B). The assay is described as follows: compounds binding glycogen synthase kinase-3 – biochemical, small-molecule microarray, 635 nm fluorescence, GSK3A, primary screen (AID 1103). Note: the record names both GSK3A and GSK3B. As to conditions: fluorescence 635 nm, higher = more signal.
Assay [7] concerns the target Epidermal growth factor receptor (Homo sapiens) (UniProt P00533). Put plainly: compounds binding epidermal growth factor receptor – biochemical, small-molecule microarray, 635 nm fluorescence, primary screen (AID 1104).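 Note: score merges 667 nm emission intensity with spot signal to noise over triplicate slides.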 As to conditions: EGFR binding, higher = more signal.
The target of assay [8] is Follistatin-related protein 3 (Homo sapiens) (UniProt O95633). Put plainly: compounds binding follistatin-related protein 3 – biochemical, small-molecule microarray, 635 nm fluorescence, primary screen (AID 1105).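 Note: score merges emission near 667 nm and signal to noise per printed spot across three slides.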 As to conditions: FSTL3 binding, higher = more signal.
The target in assay [9] is Dickkopf-related protein 1 (Homo sapiens) (UniProt O94907). Put plainly: small molecules binding DKK1 protein – biochemical, small-molecule microarray, 635 nm fluorescence scan, primary screen (AID 1106).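 Note: score merges emission near 667 nm with signal to noise over three replicate slides.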 Conditions: higher = more signal.
Assay [10] deals with Inhibin beta A chain (activin A). The assay is described as follows: small molecules binding activin A – biochemical, small-molecule microarray, 635 nm fluorescence scan, primary screen (AID 1107).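 Note: mouse activin A protein probed at 4.33 µg/mL on printed slides; score merges bound-protein fluorescence near 667 nm with spot signal-to-noise.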 Conditions: INHBA, higher = more signal.

Active and inactive are the calls of the source.

Chain of Follistatin-related protein 3 (Homo sapiens) (O95633 whole entry, looked up): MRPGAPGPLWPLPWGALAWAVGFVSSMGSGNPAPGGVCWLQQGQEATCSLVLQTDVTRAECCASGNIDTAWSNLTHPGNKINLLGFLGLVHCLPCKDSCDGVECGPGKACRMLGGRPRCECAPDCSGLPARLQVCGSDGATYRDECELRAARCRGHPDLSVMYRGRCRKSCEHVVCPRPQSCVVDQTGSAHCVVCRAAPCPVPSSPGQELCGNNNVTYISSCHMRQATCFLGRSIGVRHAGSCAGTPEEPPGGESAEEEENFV
Chain of Fibroblast growth factor 10 (Homo sapiens) (O15520 whole entry, looked up): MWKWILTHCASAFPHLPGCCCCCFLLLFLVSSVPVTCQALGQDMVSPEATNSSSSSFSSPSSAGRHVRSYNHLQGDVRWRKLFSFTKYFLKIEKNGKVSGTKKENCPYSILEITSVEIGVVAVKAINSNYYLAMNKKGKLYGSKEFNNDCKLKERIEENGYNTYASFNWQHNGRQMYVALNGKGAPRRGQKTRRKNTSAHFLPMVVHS
Chain of Dickkopf-related protein 1 (Homo sapiens) (O94907 whole entry, looked up): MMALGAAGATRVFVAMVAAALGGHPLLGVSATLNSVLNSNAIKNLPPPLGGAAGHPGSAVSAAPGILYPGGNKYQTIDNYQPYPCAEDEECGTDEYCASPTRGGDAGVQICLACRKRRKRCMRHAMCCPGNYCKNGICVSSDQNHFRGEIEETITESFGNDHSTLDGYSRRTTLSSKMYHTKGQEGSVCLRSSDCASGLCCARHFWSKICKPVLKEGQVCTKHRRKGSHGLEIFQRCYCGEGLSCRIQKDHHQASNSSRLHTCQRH
Chain of Epidermal growth factor receptor (Homo sapiens) (P00533 whole entry, looked up): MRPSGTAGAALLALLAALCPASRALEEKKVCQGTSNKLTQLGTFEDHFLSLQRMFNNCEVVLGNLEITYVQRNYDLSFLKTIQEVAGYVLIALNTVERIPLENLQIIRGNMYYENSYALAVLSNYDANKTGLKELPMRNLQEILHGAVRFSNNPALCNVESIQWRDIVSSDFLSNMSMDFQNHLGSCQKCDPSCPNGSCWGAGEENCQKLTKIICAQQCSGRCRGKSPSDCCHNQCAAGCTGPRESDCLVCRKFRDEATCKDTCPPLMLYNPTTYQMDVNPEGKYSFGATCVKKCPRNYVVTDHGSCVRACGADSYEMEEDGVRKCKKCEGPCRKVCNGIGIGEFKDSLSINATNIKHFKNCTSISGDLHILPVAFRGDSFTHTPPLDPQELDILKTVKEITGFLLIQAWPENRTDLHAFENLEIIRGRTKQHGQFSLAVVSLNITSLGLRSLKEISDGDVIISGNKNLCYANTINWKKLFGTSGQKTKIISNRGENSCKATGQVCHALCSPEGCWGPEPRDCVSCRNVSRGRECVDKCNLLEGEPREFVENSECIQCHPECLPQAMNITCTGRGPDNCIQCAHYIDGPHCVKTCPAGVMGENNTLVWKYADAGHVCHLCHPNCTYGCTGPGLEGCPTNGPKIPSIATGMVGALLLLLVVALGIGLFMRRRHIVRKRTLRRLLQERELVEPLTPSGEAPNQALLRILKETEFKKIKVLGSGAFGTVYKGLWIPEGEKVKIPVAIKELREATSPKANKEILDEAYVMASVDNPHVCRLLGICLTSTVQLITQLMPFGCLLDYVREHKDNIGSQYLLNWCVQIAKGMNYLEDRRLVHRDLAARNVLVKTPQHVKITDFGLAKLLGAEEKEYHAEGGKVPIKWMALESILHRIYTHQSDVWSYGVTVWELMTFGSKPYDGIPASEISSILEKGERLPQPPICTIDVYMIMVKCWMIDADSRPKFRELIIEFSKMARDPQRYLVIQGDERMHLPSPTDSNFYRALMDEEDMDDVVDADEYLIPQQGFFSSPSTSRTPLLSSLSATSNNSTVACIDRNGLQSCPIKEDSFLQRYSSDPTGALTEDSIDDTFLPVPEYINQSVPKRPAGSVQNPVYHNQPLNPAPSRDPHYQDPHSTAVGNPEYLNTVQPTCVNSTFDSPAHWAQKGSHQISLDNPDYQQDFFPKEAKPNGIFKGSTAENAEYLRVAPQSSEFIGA

`Cc1ccc(/C=C/C=O)cc1`: the composite z-score is 1.21 in [1]; -0.051 in assay [2]; 0.44 in assay [3]; -0.0586 in [5]; -0.472 in assay [6]; -0.817 in assay [7]. Also, the composite z-score in assay [8] is -0.955; in assay [9], -0.0317; in assay [10] it was 0.579. Moreover, in assay [4], the z-score was -0.0631 (inactive).
`CCC(CC)C(O)C1C=CC2C(=O)N(c3ccccc3)C(=O)C2N1Nc1ccccc1` (stereo not given): the composite z-score came out at 1.52 in [1]; 1.29 in assay [2]; 1.15 in assay [3]; 0.988 in assay [5]; 1.21 in [6]; 0.452 in [7]. The composite z-score in assay [8] stood at 1.38; in assay [9] it was 0.0269; in assay [10] it was 0.555. Also, in assay [4], the z-score is -0.326 (inactive).
On to `COc1cc2c(cc1OC)CN(C(=O)[C@H]1[C@@H]3C(=O)O[C@@H](c4ccccc4)[C@@H](c4ccccc4)N3[C@@H](c3ccccc3OCCO)[C@]13C(=O)Nc1ccc(C#CCCO)cc13)CC2`, for which the composite z-score in assay [1] is 1.37; in assay [2], -0.112; in [3], -0.294; in [5] it was 0.786; in assay [6] it was 1.28; in [7], 0.47. The figures for the composite z-score in [8], in [9] and in assay [10] were 0.964, 0.518 and 0.931, respectively. In addition, in assay [4], the z-score is -0.826 (inactive).
`C=C(C)[C@@H]1CC=C(C(O)C2C=CC3C(=O)NC(=O)C3N2Nc2ccc(Cl)cc2Cl)CC1` (stereo not given in full): the composite z-score in [1] amounted to 0.576; in [2] it was 0.802; in assay [3], 1.3; in assay [5] it was 0.276; in [6], 0.289; in [7], 0.433. In addition, the composite z-score in assay [8] turned out to be 1.06; in assay [9], 0.414; in assay [10], 1.66. Further, the z-score in assay [4] was 0.172 (inactive).
Regarding `OCCCC1=CC(C2CC2)N(Cc2cccc(OC(F)(F)F)c2)CC1` (stereo not given), the composite z-score in assay [1] was 1.13; in assay [2], -0.454; in assay [3] it was -0.286; in assay [5], -0.963; in assay [6], -0.798; in assay [7] it was -0.651. Moreover, the composite z-score in assay [8] is -0.556; in assay [9], 0.161; in [10], 0.526. Moreover, in assay [4], the z-score was 0.0563 (inactive).
Turning to `C#CCN(C/C=C/c1ccccc1)[C@H](CO)c1ccccc1`, the composite z-score was -0.222 in assay [1]; -0.583 in [2]; -0.506 in [3]; 0.0797 in assay [5]; 0.0831 in assay [6]; -0.0239 in assay [7]. The values for the composite z-score in [8], in assay [9] and in assay [10] were 0.598, 0.358 and -0.283, respectively. Further, the z-score in assay [4] is 0.985 (inactive).
For the compound `C=C(CCCC)C(=O)CC[C@@H](OC(C)=O)c1ccc(CO)o1`, the composite z-score was 1.24 in assay [1]; -0.269 in assay [2]; -0.457 in assay [3]; 1.12 in assay [5]; 0.179 in [6]; -0.353 in [7]. The results for the composite z-score in assay [8], in assay [9] and in [10] were 0.523, 0.0693 and 0.945, respectively. Also, in assay [4], the z-score is 0.251 (inactive).
For `CO[C@H]1O[C@H](CO)[C@@H](OC(=O)Nc2cccc(F)c2)[C@H](OC(=O)Nc2ccccc2)[C@H]1OC(=O)Nc1ccccc1`, the composite z-score in assay [1] is 1.46; in [2], -0.0312; in assay [3], 0.55; in [5], 1.52; in assay [6] it was 1.35; in assay [7] it was 0.162. Moreover, the composite z-score is 1.49 in assay [8], 0.18 in assay [9] and 0.417 in assay [10]. The z-score in assay [4] was -0.0505 (inactive).
As for `CCCCN1CC=CC23O[C@@H]4/C=C\CCCOC(=O)C4[C@H]2C(=O)N(CCCO)[C@@H]3C1=O` (stereo not given in full), the composite z-score was 0.992 in assay [1]; -0.222 in [2]; 0.421 in assay [3]; -1.11 in assay [5]; -0.224 in assay [6]; -0.992 in assay [7]. The composite z-score is -0.946 in [8], -0.984 in [9] and -0.27 in assay [10]. The z-score in assay [4] is 0.187 (inactive).
Consider `NC(=O)[C@@]1(Cc2ccccc2)N=C(c2ccc(OCCCO)cc2)O[C@H]1c1ccccc1`, for which the composite z-score is 0.363 in assay [1]; 0.963 in [2]; 1.22 in [3]; 1.15 in [5]; -0.327 in assay [6]; 0.0149 in assay [7]. The composite z-score in [8] was -0.68; in assay [9] it was -0.348; in assay [10], 0.87. Further, the z-score in [4] was -1.26 (inactive).
For `COCCOC(=O)N1C(=O)[C@@]2(c3cc(C#CC4(O)CCCCCC4)ccc31)[C@H](C(=O)Nc1nc3ccccc3s1)[C@H]1C(=O)O[C@H](c3ccccc3)[C@H](c3ccccc3)N1[C@@H]2c1ccc(OCCO)cc1`, the composite z-score in assay [1] worked out at 1.28; in [2], 0.0895; in assay [3], 0.0903; in [5] it was 1.25; in [6], 1.3; in assay [7] it was 0.583. Besides, the results for the composite z-score in [8], in [9] and in [10] were 1.37, 0.84 and 0.8, respectively. The z-score in [4] was -0.426 (inactive).
Turning to `CCCC(=O)N(CCc1c[nH]c2ccccc12)[C@@H]1CC(C(=O)NCCO)=C[C@H](Oc2c(I)cc(CO)cc2OC)[C@H]1O`, the composite z-score in [1] is -0.575; in [2], -0.334; in assay [3], -0.516; in [5] it was -0.0122; in [6] it was -0.431; in assay [7], 0.164. Besides, the composite z-score in [8] is 0.0027; in [9], 0.404; in assay [10], 0.181. The z-score in assay [4] is -0.125 (inactive).
For `CCCCN1CC=CC23O[C@@H]4/C=C\CCCOC(=O)C4[C@H]2C(=O)N(CCCCCO)[C@@H]3C1=O` (stereo not given in full), the composite z-score in assay [1] is 1.29; in assay [2] it was -0.37; in [3] it was -0.167; in [5] it was -0.552; in assay [6], -1.34; in assay [7], -1.13. Moreover, the composite z-score was -1.08 in assay [8], -0.443 in [9] and 0.653 in [10]. Also, in assay [4], the z-score is 1.08 (inactive).
